# From the supplement of paper PMC8728848
# Only a selection was taken, and the strongest signals are over-represented in it overall.
# Key:
# Assay in all cases: glycan array binding signal (z-score within array); higher = stronger binding
# Conditions in all cases: glycan notation: IUPAC condensed, linker removed; mutation: N130D
# [1] = molecular target: Fuc(a1-2)Gal(b1-3)[Fuc(a1-4)]GlcNAc
# Method in brief: (§1)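 From the Consortium for Functional Glycomics database, 3228 arrays were curated, keeping only those whose protein sequence was available. Binding is given as a within-array Z-score averaged across arrays sharing a protein sequence and across linkers. Negative Z-scores can be read as non-binding.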
# [2] = molecular target: Fuc(a1-2)Gal(b1-4)GlcNAc(b1-2)Man(a1-3)[Fuc(a1-2)Gal(b1-4)GlcNAc(b1-2)Man(a1-6)]Man(b1-4)GlcNAc(b1-4)[Fuc(a1-6)]GlcNAc
# Method in brief: as §1
# [3] = molecular target: Fuc(a1-2)Gal(b1-4)GlcNAc(b1-3)Gal(b1-4)GlcNAc(b1-3)Gal(b1-4)GlcNAc
# Method in brief: as §1
# [4] = molecular target: Fuc(a1-2)[Gal(a1-3)]Gal(b1-3)GlcNAc(b1-3)GalNAc
# Method in brief: as §1
# [5] = molecular target: Fuc(a1-2)[Gal(a1-3)]Gal(b1-4)GlcNAc(b1-3)GalNAc
# Method in brief: as §1
# [6] = molecular target: Fuc(a1-2)[Gal(a1-3)]Gal(b1-4)[Fuc(a1-3)]GlcNAc(b1-3)GalNAc
# Method in brief: as §1
# [7] = molecular target: Fuc(a1-2)[GalNAc(a1-3)]Gal(b1-4)GlcNAc(b1-6)GalNAc
# Method in brief: as §1
# [8] = molecular target: Fuc(a1-3)[Gal(b1-4)]GlcNAc6S
# Method in brief: as §1
# Fuc(b1-3)GlcNAc = molecular target: Fuc(b1-3)GlcNAc
# Method in brief: as §1
# [9] = molecular target: Gal(a1-4)Gal(b1-4)GlcNAc(b1-3)Gal(b1-4)Glc
# Method in brief: as §1
# [10] = molecular target: Gal(b1-3)[Fuc(a1-4)]GlcNAc(b1-3)Gal(b1-4)[Fuc(a1-3)]GlcNAc
# Method in brief: as §1
# [11] = molecular target: Gal(b1-3)[Fuc(a1-4)]GlcNAc(b1-6)GalNAc
# Method in brief: as §1
# Gal(b1-4)GlcNAc(b1-2)Man = molecular target: Gal(b1-4)GlcNAc(b1-2)Man
# Method in brief: as §1
# [12] = molecular target: Gal(b1-4)GlcNAc(b1-2)Man(a1-6)[GlcNAc(b1-2)Man(a1-3)]Man(b1-4)GlcNAc(b1-4)GlcNAc
# Method in brief: as §1
# [13] = molecular target: Gal(b1-4)GlcNAc(b1-3)Gal(b1-4)GlcNAc(b1-3)Gal(b1-4)GlcNAc(b1-2)Man(a1-3)[Gal(b1-4)GlcNAc(b1-3)Gal(b1-4)GlcNAc(b1-3)Gal(b1-4)GlcNAc(b1-2)Man(a1-6)]Man(b1-4)GlcNAc(b1-4)GlcNAc
# Method in brief: as §1
# [14] = molecular target: Gal(b1-4)GlcNAc(b1-3)Gal(b1-4)GlcNAc(b1-3)Gal(b1-4)GlcNAc(b1-3)Gal(b1-4)GlcNAc(b1-3)Gal(b1-4)GlcNAc(b1-2)[Gal(b1-4)GlcNAc(b1-3)Gal(b1-4)GlcNAc(b1-3)Gal(b1-4)GlcNAc(b1-3)Gal(b1-4)GlcNAc(b1-3)Gal(b1-4)GlcNAc(b1-6)]Man(a1-6)[Gal(b1-4)GlcNAc(b1-3)Gal(b1-4)GlcNAc(b1-3)Gal(b1-4)GlcNAc(b1-3)Gal(b1-4)GlcNAc(b1-3)Gal(b1-4)GlcNAc(b1-2)Man(a1-3)]Man(b1-4)GlcNAc(b1-4)[Fuc(a1-6)]GlcNAc
# Method in brief: as §1
# [15] = molecular target: Gal(b1-4)GlcNAc(b1-3)Gal(b1-4)GlcNAc(b1-3)[Gal(b1-4)GlcNAc(b1-3)Gal(b1-4)GlcNAc(b1-6)]GalNAc
# Method in brief: as §1
# [16] = molecular target: Gal3S(b1-4)[Fuc(a1-3)]GlcNAc
# Method in brief: as §1
# Gal6S(b1-3)GlcNAc6S = molecular target: Gal6S(b1-3)GlcNAc6S
# Method in brief: as §1
# [17] = molecular target: GalNAc(a1-3)GalNAc(b1-3)Gal(a1-4)Gal(b1-4)GlcNAc
# Method in brief: as §1
# GalNAc(b1-3)GlcNAc = molecular target: GalNAc(b1-3)GlcNAc
# Method in brief: as §1
# GalNAc3S(b1-4)GlcNAc3S = molecular target: GalNAc3S(b1-4)GlcNAc3S
# Method in brief: as §1
# [18] = molecular target: GlcNAc(a1-4)Gal(b1-4)GlcNAc(b1-3)Gal(b1-4)GlcNAc
# Method in brief: as §1
# [19] = molecular target: GlcNAc(b1-3)[GlcNAc(b1-4)][GlcNAc(b1-6)]GlcNAc
# Method in brief: as §1
# [20] = molecular target: Man(a1-2)Man(a1-2)Man(a1-3)Man
# Method in brief: as §1
# [21] = molecular target: Man(a1-2)Man(a1-6)[Man(a1-3)]Man(a1-6)[Man(a1-2)Man(a1-2)Man(a1-3)]Man
# Method in brief: as §1
# [22] = molecular target: Neu5Ac(a2-3)Gal(b1-3)GlcNAc(b1-6)GalNAc
# Method in brief: as §1
# Neu5Ac(a2-3)Gal(b1-4)Glc = molecular target: Neu5Ac(a2-3)Gal(b1-4)Glc
# Method in brief: as §1
# [23] = molecular target: Neu5Ac(a2-3)Gal(b1-4)GlcNAc(b1-2)Man
# Method in brief: as §1
# [24] = molecular target: Neu5Ac(a2-3)Gal(b1-4)GlcNAc(b1-2)[Neu5Ac(a2-3)Gal(b1-4)GlcNAc(b1-6)]Man(a1-6)[Neu5Ac(a2-3)Gal(b1-4)GlcNAc(b1-2)Man(a1-3)][GlcNAc(b1-4)]Man(b1-4)GlcNAc(b1-4)GlcNAc
# Method in brief: as §1
# [25] = molecular target: Neu5Ac(a2-3)Gal(b1-4)GlcNAc(b1-3)Gal(b1-3)GlcNAc
# Method in brief: as §1
# [26] = molecular target: Neu5Ac(a2-3)Gal(b1-4)GlcNAc(b1-6)GalNAc
# Method in brief: as §1
# [27] = molecular target: Neu5Ac(a2-3)Gal(b1-4)[Fuc(a1-3)]GlcNAc(b1-3)GalNAc
# Method in brief: as §1
# [28] = molecular target: Neu5Ac(a2-6)Gal(b1-4)GlcNAc(b1-2)Man(a1-3)[GlcNAc(b1-4)][Neu5Ac(a2-6)Gal(b1-4)GlcNAc(b1-2)Man(a1-6)]Man(b1-4)GlcNAc(b1-4)GlcNAc
# Method in brief: as §1
# [29] = molecular target: Neu5Ac(a2-6)Gal(b1-4)GlcNAc(b1-2)Man(a1-6)Man(b1-4)GlcNAc(b1-4)GlcNAc
# Method in brief: as §1
# [30] = molecular target: Neu5Ac(a2-6)Gal(b1-4)GlcNAc(b1-3)Gal(b1-4)GlcNAc(b1-2)Man(a1-3)[Neu5Ac(a2-6)Gal(b1-4)GlcNAc(b1-3)Gal(b1-4)GlcNAc(b1-2)Man(a1-6)]GalNAc
# Method in brief: as §1
# [31] = molecular target: Neu5Ac(a2-6)Gal(b1-4)GlcNAc(b1-6)GalNAc
# Method in brief: as §1
# [32] = molecular target: Neu5Ac(a2-6)Gal(b1-4)GlcNAc(b1-6)[Gal(b1-3)]GalNAc
# Method in brief: as §1
# [33] = molecular target: Neu5Ac(a2-8)Neu5Ac(a2-3)Gal(b1-4)Glc
# Method in brief: as §1
# [34] = molecular target: Neu5Ac9Ac(a2-3)Gal(b1-4)GlcNAc
# Method in brief: as §1
binder,measurement,setting,value
Pwp5 DD (Candida glabrata) (protein) MGSSHHHHHHSSGLVPRGSHMASANPVPLTNVCYFPEEYPRQAGFRAITAGLASTILQGSVDELLNYSGLSSLTTQQTTTTTPNFQLPTLPLPTNVYGLTVVPLYLLVQLQGYFVPPVSGQYTFSLENTDDAAIIFFGNPSAFPCGDLSAWPQASADDITVTDGTFPSRTLFLKAGVAYPMRISYYNSLGSGNLAVSFTDPGGTKRTNWNGYIWRYNSCSTCTYT,glycan array binding signal (z-score),[1],0.621
same,glycan array binding signal (z-score),[2],2.89
same,glycan array binding signal (z-score),[3],-1.56
same,glycan array binding signal (z-score),[4],-0.233
same,glycan array binding signal (z-score),[5],0.126
same,glycan array binding signal (z-score),[6],-0.895
same,glycan array binding signal (z-score),[7],-0.759
same,glycan array binding signal (z-score),[8],-0.328
same,glycan array binding signal (z-score),Fuc(b1-3)GlcNAc,-0.571
same,glycan array binding signal (z-score),[9],0.021
same,glycan array binding signal (z-score),[10],-0.574
same,glycan array binding signal (z-score),[11],4.76
same,glycan array binding signal (z-score),Gal(b1-4)GlcNAc(b1-2)Man,-0.513
same,glycan array binding signal (z-score),[12],3.33
same,glycan array binding signal (z-score),[13],3.2
same,glycan array binding signal (z-score),[14],3.61
same,glycan array binding signal (z-score),[15],-0.447
same,glycan array binding signal (z-score),[16],-0.734
same,glycan array binding signal (z-score),Gal6S(b1-3)GlcNAc6S,2.71
same,glycan array binding signal (z-score),[17],1.09
same,glycan array binding signal (z-score),GalNAc(b1-3)GlcNAc,-0.687
same,glycan array binding signal (z-score),GalNAc3S(b1-4)GlcNAc3S,3.21
same,glycan array binding signal (z-score),[18],0.377
same,glycan array binding signal (z-score),[19],-0.559
same,glycan array binding signal (z-score),[20],-0.413
same,glycan array binding signal (z-score),[21],-0.259
same,glycan array binding signal (z-score),[22],0.895
same,glycan array binding signal (z-score),Neu5Ac(a2-3)Gal(b1-4)Glc,-0.436
same,glycan array binding signal (z-score),[23],2.67
same,glycan array binding signal (z-score),[24],11.6
same,glycan array binding signal (z-score),[25],-0.723
same,glycan array binding signal (z-score),[26],0.366
same,glycan array binding signal (z-score),[27],3.63
same,glycan array binding signal (z-score),[28],3.92
same,glycan array binding signal (z-score),[29],0.32
same,glycan array binding signal (z-score),[30],0.149
same,glycan array binding signal (z-score),[31],0.08
same,glycan array binding signal (z-score),[32],-0.062
same,glycan array binding signal (z-score),[33],-0.613
same,glycan array binding signal (z-score),[34],-0.213
